Source: PubChem (National Center for Advancing Translational Sciences (NCATS))
BAZ2B block: inhibitors of human BAZ2B bromodomain; Potency, µM (highest dose often 114 µM), inactives show at the top dose activity change, negative = inhibition, most hits filed as inhibitors; 360,000 compounds, 4.4% hits; Q9UIF8; AID 504333; AlphaScreen BAZ2B-H3K14Ac peptide displacement; further: on the % scale 0 is the no-effect control and ±100 the full control effect; nearly all actives have a fitted effect of over 60% in size
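BAZ2B (50 nM) with biotin-H3(5-23)K14Ac peptide (50 nM) in PBS pH 7.4, 0.01% Tween-20, preformed 30 min, then compound 30 min at room temperature; top concentration 110uM. AlphaScreen streptavidin donor/nickel chelate acceptor beads (10 ug/mL final), 20 min dark, signal read.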
GLS inhibitor: blocks human kidney-isoform glutaminase activity | 410,000 compounds, 0.21% hits | O94925 | Potency, µM (doses to about 45.5 µM), for the others: at the highest dose activity change, negative = inhibition, most hits filed as inhibitors | GLS enzymatic activity, qHTS titration | AID 624170; further: on the % scale 0 is the no-effect control and ±100 the full control effect
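Assay buffer: 45 mM KH2PO4 pH 8.2, 0.02% Tween-20. hKGA acts on L-glutamine (1 mM solution added); product glutamate is reported by an oxidase/peroxidase Amplex Red coupling, with fluorescence taken at baseline and 30 min.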
HP1b binding inh: inhibitors of HP1-beta chromodomain binding to methylated histone tails | P83916 | AID 540317 | AlphaScreen HP1-beta / biotin-H3K9me3 peptide binding | 390,000 compounds, 0.56% hits | Potency, µM (titrated, usually from 114 µM), for inactives: top-dose activity change, negative = inhibition, hits mostly inhibitors; further: nearly all actives have a fitted effect of over 70% in size
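AlphaScreen: HP1-beta (50 nM) preformed 30 min with biotin-H3(1-18)K9me3 peptide (50 nM) in PBS pH 7.4, 0.01% Tween-20. Compound added for 30 min at RT, then streptavidin donor/nickel chelate acceptor beads (10 ug/mL) for 30 min.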
G9a inh: blocks human histone lysine methyltransferase G9a; G9a H3K9 monomethylation, AlphaScreen, 2 h; Potency, µM (highest dose often 102 µM), for the others: at the highest dose activity, negative = inhibition, hits mostly inhibitors; 350,000 compounds, 8.8% hits; AID 504332; further: on the % scale 0 is the no-effect control and ±100 the full control effect; nearly all actives have a fitted effect of over 75% in size
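Chemiluminescent proximity detection of H3K9 monomethylation, read after 10 min bead incubation in the dark. Reaction: 20 nM G9a, 500 nM biotin-H3K9 peptide, 20 uM SAM cofactor, 2 h, room temperature, following 15 min enzyme-compound preincubation.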
JMJD2A Tudor: JMJD2A Tudor domain (human) inhibition | O75164 | AlphaScreen JMJD2A-Tudor / H3K4me3 peptide binding | Potency, µM (titrated, usually from 114 µM), for the others: at the top dose activity change, negative = inhibition, most hits filed as inhibitors | 390,000 compounds, 4.4% hits | AID 504339; further: on the % scale 0 is the no-effect control and ±100 the full control effect; nearly all actives have a fitted effect of over 50% in size
An asterisk follows results filed as active; [ ] = remark or other dose. Rows were chosen to be rich in hits. Some 10% of all compounds tested hit in one or more screens of this group. The call rests on the fitted dose curve; in most records, active means well fitted curve in the direction sought with a large enough effect; inconclusive means small, poorly fitted or top-dose-only effect, or another doubt; inactive means no such curve, though single readings can be large; an effect the other way counts as inactive or inconclusive. Potency means the concentration at half of the fitted maximal effect.

How did COc1ccc(NS(=O)(=O)c2ccc(-n3cccn3)cc2)cc1OC do in these assays?
BAZ2B block: -1%; GLS inhibitor: 22%; HP1b binding inh: 12%; G9a inh: -3%[59 µM]; JMJD2A Tudor: -2%

What do the screens show for `COc1ccc(-c2nc(-c3ccccc3)c(-c3cccs3)[nH]2)cc1OC`?
BAZ2B block: 9%; GLS inhibitor: -3%; HP1b binding inh: -22%; G9a inh: -5%[12.7 µM]; JMJD2A Tudor: 40µM*

Results for CCC(C)NC(=O)CSc1nc2cc(S(=O)(=O)N3CCOCC3)ccc2n1CC (stereo unspecified) ?
BAZ2B block: -10%; GLS inhibitor: 12%; HP1b binding inh: 18%; G9a inh: -34%; JMJD2A Tudor: -12%

How did Cn1c2ccccc2c2ccc3c(c21)C(=O)C=CC3=O do in these assays?
GLS inhibitor: 35%; HP1b binding inh: 11µM*; JMJD2A Tudor: 16µM*

How did CC1=NNC(=O)C1CCC(=O)N/N=C/C(Br)=C/c1ccccc1 (stereo unspecified) do in these assays?
BAZ2B block: 5%; GLS inhibitor: 21%; HP1b binding inh: 29%; G9a inh: 50µM*; JMJD2A Tudor: -9%

What do the screens show for `OC(c1cccnc1)c1nc(-c2cccc(F)c2)cs1` (stereo unspecified)?
GLS inhibitor: 8%

What do the screens show for `O=C(Cn1cnc2ccccc21)c1ccccc1`?
BAZ2B block: -37%; GLS inhibitor: -12%; HP1b binding inh: 59%; JMJD2A Tudor: -5%

Results for Cn1ncc(Br)c1C(=O)N1CCCCCC1 ?
BAZ2B block: 4%; GLS inhibitor: 7%; HP1b binding inh: 13%; G9a inh: 32µM*; JMJD2A Tudor: -2%

How did CCOCCCNCC(=O)Nc1ccc(OC(F)(F)F)cc1 do in these assays?
BAZ2B block: 79µM*; GLS inhibitor: 6%; HP1b binding inh: inconclusive; G9a inh: 50µM*; JMJD2A Tudor: 40µM*

What do the screens show for `Cc1cc(Nc2cccc(Br)c2)n2c(nc3ccccc32)c1C#N`?
BAZ2B block: inconclusive; GLS inhibitor: -2%; HP1b binding inh: 17%; G9a inh: inconclusive; JMJD2A Tudor: -18%

What do the screens show for `CC[N+](CC)(CC)CCOC(=O)C(C1CCCC1)C1CCCC1`?
GLS inhibitor: 2%

Results for Cc1cc(C)n2ncc(C(=O)O)c2n1 ?
BAZ2B block: inconclusive; GLS inhibitor: -11%; HP1b binding inh: 23%; G9a inh: 8%[12.7 µM]; JMJD2A Tudor: inconclusive

How did Clc1ccccc1OCCN1CCCCC1 do in these assays?
BAZ2B block: -3%; GLS inhibitor: -6%; HP1b binding inh: inconclusive; G9a inh: inconclusive; JMJD2A Tudor: 22µM*

Results for CCOC(=O)c1cnc(SCC(=O)N2CCN(c3ccccc3)CC2)nc1N ?
BAZ2B block: -18%; GLS inhibitor: 10%; HP1b binding inh: -1%; G9a inh: 35µM*; JMJD2A Tudor: -17%

How did COc1cc(NC(=O)CSc2nncn2C)c(C)cc1[N+](=O)[O-] do in these assays?
BAZ2B block: -4%; GLS inhibitor: 1%; HP1b binding inh: 26%; G9a inh: 9%; JMJD2A Tudor: -10%

What do the screens show for `O=[N+]([O-])c1cc2c(cc1/C=N/n1c(-c3ccccc3)n[nH]c1=S)OCO2`?
BAZ2B block: inconclusive; GLS inhibitor: inconclusive; HP1b binding inh: inconclusive; G9a inh: 1.4µM*; JMJD2A Tudor: 4µM*

What do the screens show for `O=C(NCCCN1CCCC1=O)c1cccs1`?
BAZ2B block: 0%; GLS inhibitor: 5%; HP1b binding inh: 12%; G9a inh: -4%[12.7 µM]; JMJD2A Tudor: -10%

Results for Cc1ccc(Nc2nc(-c3c(C)nc4ncccn34)cs2)cc1 ?
BAZ2B block: inconclusive; GLS inhibitor: 12%; HP1b binding inh: -37%; G9a inh: 40µM*; JMJD2A Tudor: inconclusive

What do the screens show for `COc1cc2c(cc1O)CCC1C2CC[C@]2(C)[C@@H](O)CC[C@@H]12` (stereo partly specified)?
G9a inh: 40µM*

What do the screens show for `Cc1ccc(S(=O)(=O)N(CC(=O)N=Nc2c(O)[nH]c3ccccc23)c2ccc(C)c(C)c2)cc1`?
BAZ2B block: -32%; GLS inhibitor: 2%; HP1b binding inh: -13%; G9a inh: 12%[59 µM]; JMJD2A Tudor: inconclusive

What do the screens show for `COCCNC(=O)Cn1cc(C(=S)N2CCOCC2)c2ccccc21`?
BAZ2B block: -25%; GLS inhibitor: -10%; HP1b binding inh: -13%; G9a inh: 35µM*; JMJD2A Tudor: -6%

What do the screens show for `Cc1nn(C)cc1CN(C)C(=O)c1ccc(OC2CCN(Cc3ccccn3)CC2)cc1`?
BAZ2B block: inconclusive; GLS inhibitor: 7%; HP1b binding inh: 29%; G9a inh: inconclusive; JMJD2A Tudor: 56µM*

Results for Fc1ccccc1OCCCN1CCOCC1 ?
BAZ2B block: inconclusive; GLS inhibitor: 3%; HP1b binding inh: inconclusive; G9a inh: inconclusive; JMJD2A Tudor: 4.5µM*

What do the screens show for `Cc1cc(C)c2c(=O)n(CC(=O)Nc3ccc(Br)c(C)c3)sc2n1`?
BAZ2B block: inconclusive; GLS inhibitor: -18%; HP1b binding inh: inconclusive; G9a inh: 0.32µM*; JMJD2A Tudor: 2.5µM*

What do the screens show for `O=C(O)c1cccc(-n2cccc2/C=C2/SC(=O)N(CC(=O)N3CCCC3)C2=O)c1`?
BAZ2B block: 50µM*; HP1b binding inh: inconclusive; G9a inh: 45µM*; JMJD2A Tudor: 40µM*

Results for COc1ccc(CC(=O)OCN2C(=O)c3ccccc3C2=O)cc1 ?
BAZ2B block: 6%; GLS inhibitor: -5%; HP1b binding inh: 48%; G9a inh: 23%[59 µM]; JMJD2A Tudor: 11%

How did Cc1ccc(C)c(C(=O)COC(=O)c2ccccc2N2C(=O)C3C4CCC(C4)C3C2=O)c1 (stereo unspecified) do in these assays?
BAZ2B block: 0%; GLS inhibitor: -10%; HP1b binding inh: 29%; G9a inh: -15%[0.501 µM]; JMJD2A Tudor: -17%

Results for CCn1ncc(/C=C2/SC(=S)NC2=O)c1C ?
BAZ2B block: -33%; GLS inhibitor: 17%; HP1b binding inh: 21%; G9a inh: 50µM*; JMJD2A Tudor: -8%
